# Test results taken from ChEMBL document CHEMBL2218924, “A broad activity screen in support of a chemogenomic map for kinase signalling research and drug discovery” (Biochem J, 2013).
# Target: T1, Tyrosine-protein kinase ZAP-70 (Homo sapiens) (UniProt P43403)
# T1 sequence (whole entry): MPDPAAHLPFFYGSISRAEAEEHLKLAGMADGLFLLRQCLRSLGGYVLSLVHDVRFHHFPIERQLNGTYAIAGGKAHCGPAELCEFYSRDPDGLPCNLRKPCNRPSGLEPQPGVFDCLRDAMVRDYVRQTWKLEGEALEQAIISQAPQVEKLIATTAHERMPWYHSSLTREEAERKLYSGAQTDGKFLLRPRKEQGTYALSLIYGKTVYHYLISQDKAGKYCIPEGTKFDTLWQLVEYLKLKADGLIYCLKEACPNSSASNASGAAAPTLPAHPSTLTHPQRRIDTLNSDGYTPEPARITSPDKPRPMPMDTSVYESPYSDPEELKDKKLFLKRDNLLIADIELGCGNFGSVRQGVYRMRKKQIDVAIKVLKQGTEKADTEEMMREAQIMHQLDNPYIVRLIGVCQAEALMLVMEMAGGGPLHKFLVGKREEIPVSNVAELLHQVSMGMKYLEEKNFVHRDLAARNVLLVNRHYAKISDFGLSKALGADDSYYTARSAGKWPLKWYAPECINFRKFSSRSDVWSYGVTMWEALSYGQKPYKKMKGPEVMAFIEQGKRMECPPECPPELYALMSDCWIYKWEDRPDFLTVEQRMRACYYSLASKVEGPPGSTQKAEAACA
# Conditions: at 10 µM
row,Compound,residual activity [%]
1,Cc1ccc(NC2=CC(=O)c3sc(C)nc3C2=O)cc1,96
2,Oc1ccc(-c2nc(-c3ccc(F)cc3)c(-c3ccncc3)[nH]2)cc1,119
3,O=c1cc(N2CCNCC2)oc2c(-c3ccccc3)cccc12,99
4,CC(=O)c1ccc(N2CCOCC2)cc1O,86
5,O=C(O)/C=C/c1cc(Br)c(Br)c(Br)c1Br,82
6,CC(C)n1cnc2/c(=N/c3cccc(Cl)c3)nc(NCCO)[nH]c21,117
7,O=C1NC(=O)/C(=C\c2ccc3nccnc3c2)S1,94
8,Cn1cnc2cc3c(Nc4cccc(Br)c4)ncnc3cc21,89
9,Oc1c2ccccc2c2c3c(cccc13)N=N2,98
10,COc1ccc(C(=O)Nc2sc3c(c2C(N)=O)CCCC3)cc1OC,114
11,Cn1c2ccccc2c2c3c(c4c5ccccc5n(CCC#N)c4c21)CNC3=O,111
12,CC(C)n1cnc2c(NCc3ccccc3)nc(NCCCO)nc21,119
13,Cc1cc2ncc(-c3ccccc3)nc2cc1C,98
14,O=c1cc(N2CCOCC2)oc2c1ccc1ccccc12,93
15,O=Nc1c(-c2c(O)[nH]c3ccccc23)[nH]c2ccccc12,91
16,COc1ccc(-c2cnc3c(-c4ccsc4)cnn3c2)cc1,128
17,O=C(CCCc1ccc(-c2ccccc2F)cc1)Nc1ccc(O)cc1,109
18,Cc1nc(-c2ccccc2)c(-c2ccncc2)o1,135

row,Compound,residual activity [%]
1,CC[n+]1c(/C=C/N(C)c2ccccc2)n(-c2ccccc2)c2ccc(-c3nc4ccccc4s3)cc21,130
2,CN(C)c1ccc(/C=C2\C(=O)Nc3ccccc32)cc1,115
3,Cc1ccc(S(=O)(=O)/C=C/C#N)cc1,118
4,N#C/C(=C(\N)Sc1ccc(N)cc1)c1ccccc1C(F)(F)F,101
5,COc1cc2ncnc(Nc3ccc(O)c(Br)c3)c2cc1OC,105
6,COc1cccc(-c2cc(=O)c3ccccc3o2)c1N,120
7,O=C1NC(=O)C(c2cn(CCCn3ccnc3)c3ccccc23)=C1Nc1ccccc1,118
8,O=C1Nc2ccccc2/C1=C1/Nc2ccccc2/C1=N\OCCC(O)CO (stereo not given),98
9,O=[N+]([O-])c1ccc(-c2nc(-c3ccc(F)cc3)c(-c3ccncc3)[nH]2)cc1,122
10,Ic1cccc(CSc2nnc(-c3ccncc3)o2)c1,102
11,Cn1nc2c3c(cccc31)C(=O)c1ccccc1-2,85
12,COc1ccc(CNc2nc(N(CCO)CCO)nc3c2ncn3C(C)C)cc1,88
13,NC(=O)c1ccc(-c2nc(-c3ccc4c(c3)OCCO4)c(-c3ccccn3)[nH]2)cc1,86
14,Oc1n[nH]c2nnc(-c3c(-c4ccccc4)nn4ccccc34)cc12,99
15,CC(C)(C)n1nc(Cc2cccc3ccccc23)c2c(N)ncnc21,110
16,O=C1Cc2c([nH]c3ccc([N+](=O)[O-])cc23)-c2ccccc2N1,105
17,CCOc1cc2ncnc(Nc3cccc(Br)c3)c2cc1OCC,119
